Measurements published in PubChem BioAssay AID1159580 (chemical genetic matrix, 2015).
Hit rate of the full screen: of about 5,500 compounds, about 2,000 (36%) were called active. About 18% were inconclusive and are not listed. Rule as the data show it: active = normalized growth mostly below about 0.91 (no sharp cut-off); inconclusive = no clear call, values can overlap the other calls; inactive = mostly above about 0.92. The list shows a part of the results.

Test: chemical genetic growth profiling, strain panel (AID 1159580);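 also: tested at 20 µM; growth read once vehicle control cultures reached saturation at 30 °C; 1 = growth at the plate median or of vehicle wells; lower values mean less growth of the strain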
Conditions: growth OD

Measured: normalized growth

N[C@@H](C(=O)O)[C@@H](O)[C@H](O)[C@H](O)CO
inactive: S. cerevisiae deletion strains, locus YJR066W, strain TOR1, stronger effect = lower value 0.985 | S. cerevisiae deletion strains, locus YJR075W, strain HOC1, stronger effect = lower value 1.02 | S. cerevisiae deletion strains, locus YKL009W, strain mrt4, stronger effect = lower value 1 | S. cerevisiae deletion strains, locus YKL068W, stronger effect = lower value 1.01 | S. cerevisiae deletion strains, locus YKL085W, strain MDH1 (second series), stronger effect = lower value 1.02 | S. cerevisiae deletion strains, locus YKL085W, strain MDH1, stronger effect = lower value 1.02 | S. cerevisiae deletion strains, locus YKL160W, strain elf1, stronger effect = lower value 1.03 | S. cerevisiae deletion strains, locus YKL190W, strain CNB1, stronger effect = lower value 1.01 | S. cerevisiae deletion strains, locus YKR001C, strain vps1, stronger effect = lower value 1.04 | S. cerevisiae deletion strains, locus YKR026C, strain gcn3, stronger effect = lower value 1.04 | S. cerevisiae deletion strains, locus YKR091W, strain srl3, stronger effect = lower value 1.02 | S. cerevisiae deletion strains, locus YLL001W, strain dnm1, stronger effect = lower value 1.03 | S. cerevisiae deletion strains, locus YLL026W, stronger effect = lower value 1.03 | S. cerevisiae deletion strains, locus YLL041C, strain sdh2, stronger effect = lower value 1.02 | S. cerevisiae deletion strains, locus YLR027C, strain aat2, stronger effect = lower value 1.02 | S. cerevisiae deletion strains, locus YLR039C, strain RIC1, stronger effect = lower value 1.1 | S. cerevisiae deletion strains, locus YLR058C, strain SHM2, stronger effect = lower value 1.01 | S. cerevisiae deletion strains, locus YLR102C, strain apc9, stronger effect = lower value 1.01 | S. cerevisiae deletion strains, locus YLR113W, strain HOG1, stronger effect = lower value 1.07 | S. cerevisiae deletion strains, locus YLR221C, strain rsa3, stronger effect = lower value 1.03 | S. cerevisiae deletion strains, locus YLR258W, strain gsy2, stronger effect = lower value 1.01 | S. cerevisiae deletion strains, locus YLR262C, strain YPT6 (second series), stronger effect = lower value 1.06 | S. cerevisiae deletion strains, locus YLR262C, strain YPT6, stronger effect = lower value 1.14 | S. cerevisiae deletion strains, locus YLR268W, strain sec22, stronger effect = lower value 1.04 | S. cerevisiae deletion strains, locus YLR320W, strain mms22, stronger effect = lower value 1.03 | S. cerevisiae deletion strains, locus YLR330W, strain CHS5, stronger effect = lower value 1.01 | S. cerevisiae deletion strains, locus YLR342W, strain FKS1 (second series), stronger effect = lower value 1.01 | S. cerevisiae deletion strains, locus YLR342W, strain FKS1, stronger effect = lower value 1.03 | S. cerevisiae deletion strains, locus YLR357W, strain rsc2, stronger effect = lower value 1.04 | S. cerevisiae deletion strains, locus YLR370C, strain arc18, stronger effect = lower value 1.02 | S. cerevisiae deletion strains, locus YLR371W, strain rom2, stronger effect = lower value 1.02 | S. cerevisiae deletion strains, locus YLR384C, strain iki3, stronger effect = lower value 1.02 | S. cerevisiae deletion strains, locus YLR418C, strain cdc73, stronger effect = lower value 1.01 | S. cerevisiae deletion strains, locus YML016C, strain PPZ1, stronger effect = lower value 1.01 | S. cerevisiae deletion strains, locus YML032C, strain rad52, stronger effect = lower value 0.989 | S. cerevisiae deletion strains, locus YML120C, strain ndi1, stronger effect = lower value 1.03 | S. cerevisiae deletion strains, locus YML124C, strain tub3, stronger effect = lower value 1.02 | S. cerevisiae deletion strains, locus YMR058W, strain fet3, stronger effect = lower value 1.03 | S. cerevisiae deletion strains, locus YMR078C, strain ctf18, stronger effect = lower value 1.03 | S. cerevisiae deletion strains, locus YMR125W, strain sto1, stronger effect = lower value 1.02 | S. cerevisiae deletion strains, locus YMR129W, stronger effect = lower value 1.03 | S. cerevisiae deletion strains, locus YMR205C, strain PFK2, stronger effect = lower value 1.03 | S. cerevisiae deletion strains, locus YMR223W, strain ubp8, stronger effect = lower value 1.01 | S. cerevisiae deletion strains, locus YMR231W, strain pep5, stronger effect = lower value 1 | S. cerevisiae deletion strains, locus YMR307W, strain GAS1, stronger effect = lower value 0.992 | S. cerevisiae deletion strains, locus YNL067W, strain RPL9B, stronger effect = lower value 1.01 | S. cerevisiae deletion strains, locus YNL071W, strain lat1, stronger effect = lower value 1.03 | S. cerevisiae deletion strains, locus YNL153C, strain GIM3, stronger effect = lower value 1.01 | S. cerevisiae deletion strains, locus YNL183C, strain NPR1, stronger effect = lower value 0.989 | S. cerevisiae deletion strains, locus YNL209W, strain ssb2, stronger effect = lower value 1.02 | S. cerevisiae deletion strains, locus YNL233W, strain BNI4, stronger effect = lower value 1.02 | S. cerevisiae deletion strains, locus YNL248C, strain rpa49, stronger effect = lower value 1.04 | S. cerevisiae deletion strains, locus YNL250W, strain rad50, stronger effect = lower value 1.03 | S. cerevisiae deletion strains, locus YNL271C, strain bni1, stronger effect = lower value 1.03 | S. cerevisiae deletion strains, locus YNL298W, strain CLA4, stronger effect = lower value 1.02 | S. cerevisiae deletion strains, locus YNL307C, strain MCK1, stronger effect = lower value 1.02 | S. cerevisiae deletion strains, locus YNL322C, strain KRE1 (second series), stronger effect = lower value 1.03 | S. cerevisiae deletion strains, locus YNR049C, strain mso1, stronger effect = lower value 1.04 | S. cerevisiae deletion strains, locus YNR052C, strain pop2, stronger effect = lower value 1.01 | S. cerevisiae deletion strains, locus YOL006C, strain TOP1, stronger effect = lower value 1.06 | S. cerevisiae deletion strains, locus YOL012C, strain htz1 0.92 | S. cerevisiae deletion strains, locus YOL147C, strain pex11, stronger effect = lower value 1.01 | S. cerevisiae deletion strains, locus YOR001W, strain rrp6, stronger effect = lower value 1.05 | S. cerevisiae deletion strains, locus YOR061W, strain CKA2, stronger effect = lower value 1.02 | S. cerevisiae deletion strains, locus YOR069W, strain VPS5, stronger effect = lower value 1.01 | S. cerevisiae deletion strains, locus YOR070C, strain gyp1, stronger effect = lower value 1.02 | S. cerevisiae deletion strains, locus YOR080W, strain dia2, stronger effect = lower value 1.04 | S. cerevisiae deletion strains, locus YOR083W, strain WHI5, stronger effect = lower value 1.02 | S. cerevisiae deletion strains, locus YOR106W, strain vam3, stronger effect = lower value 1.07 | S. cerevisiae deletion strains, locus YOR136W, strain idh2, stronger effect = lower value 1.02 | S. cerevisiae deletion strains, locus YOR144C, strain elg1, stronger effect = lower value 1.01 | S. cerevisiae deletion strains, locus YOR184W, strain ser1, stronger effect = lower value 1.03 | S. cerevisiae deletion strains, locus YOR231W, strain MKK1, stronger effect = lower value 1.08 | S. cerevisiae deletion strains, locus YOR265W, strain rbl2, stronger effect = lower value 1.02 | S. cerevisiae deletion strains, locus YOR270C, strain vph1, stronger effect = lower value 1.12 | S. cerevisiae deletion strains, locus YOR290C, strain snf2, stronger effect = lower value 1.02 | S. cerevisiae deletion strains, locus YOR316C, strain cot1, stronger effect = lower value 1.02 | S. cerevisiae deletion strains, locus YPL051W, strain arl3, stronger effect = lower value 1.02 | S. cerevisiae deletion strains, locus YPL055C, strain LGE1, stronger effect = lower value 1.02 | S. cerevisiae deletion strains, locus YPL078C, strain atp4, stronger effect = lower value 1.01 | S. cerevisiae deletion strains, locus YPL106C, strain sse1, stronger effect = lower value 1.01 | S. cerevisiae deletion strains, locus YPL240C, strain hsp82, stronger effect = lower value 1.02 | S. cerevisiae deletion strains, locus YPL256C, strain CLN2, stronger effect = lower value 1.03 | S. cerevisiae deletion strains, locus YPR119W, strain clb2, stronger effect = lower value 1.02 | S. cerevisiae deletion strains, locus YPR141C, strain kar3, stronger effect = lower value 1.02 | S. cerevisiae deletion strains, locus YPR163C, strain tif3, stronger effect = lower value 1.03 | S. cerevisiae deletion strains, locus YPR167C, strain met16, stronger effect = lower value 1.02 | S. cerevisiae deletion strains, strain wtn01, stronger effect = lower value 1.05 | S. cerevisiae strains, strain wild type, stronger effect = lower value 1.01
